Source: PubChem
PGK inhibitor: blocks T. brucei phosphoglycerate kinase | 380,000 compounds, 0.043% hits | AID 602233 | PGK/GAPDH coupled, Kinase-Glo luminescence, 60 min | Potency, µM (titrated, usually from 57.5 µM), actives largely listed as inhibitors | P07378; further: nearly all actives have a fitted effect of over 60% in size
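Luminescent ATP detection (Kinase-Glo Plus) follows a 60-minute room-temperature incubation, with wells lacking PGK as controls. Buffer: 100 mM TEA (pH 7.6), 5 mM MgCl2, 0.01% Tween-20. Coupling enzyme GAPDH (100 nM final) supplies unstable 1,3-BPG in-well.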
Pol eta inh-1: blocks human DNA polymerase eta activity. Q9Y253. recombinant Pol eta, fluorescent DNA replication assay. Potency, µM (titrated, usually from 114 µM), hits mostly inhibitors. 390,000 compounds, 1.2% hits. AID 588591
Target sequence (Q9Y253 whole entry, looked up): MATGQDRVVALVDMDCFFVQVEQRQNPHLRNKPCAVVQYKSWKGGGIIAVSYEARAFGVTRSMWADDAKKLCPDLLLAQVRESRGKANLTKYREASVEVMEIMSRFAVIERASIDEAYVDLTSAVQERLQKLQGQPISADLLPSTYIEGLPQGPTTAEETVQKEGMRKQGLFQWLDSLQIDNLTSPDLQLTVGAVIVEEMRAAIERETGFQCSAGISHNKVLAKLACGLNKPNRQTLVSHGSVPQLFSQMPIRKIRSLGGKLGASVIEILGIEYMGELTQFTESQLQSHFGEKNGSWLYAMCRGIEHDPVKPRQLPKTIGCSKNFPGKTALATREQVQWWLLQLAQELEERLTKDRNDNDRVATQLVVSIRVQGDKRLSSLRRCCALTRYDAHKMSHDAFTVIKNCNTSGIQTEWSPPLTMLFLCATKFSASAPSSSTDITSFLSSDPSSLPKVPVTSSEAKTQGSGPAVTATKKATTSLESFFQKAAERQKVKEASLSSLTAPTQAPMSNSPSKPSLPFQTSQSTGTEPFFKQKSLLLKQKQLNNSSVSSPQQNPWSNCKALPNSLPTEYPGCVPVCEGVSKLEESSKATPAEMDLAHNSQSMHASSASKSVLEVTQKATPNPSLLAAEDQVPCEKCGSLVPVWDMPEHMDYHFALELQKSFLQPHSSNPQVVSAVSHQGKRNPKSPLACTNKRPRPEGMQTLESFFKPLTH
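Fluorescent replication assay: 50 nM final substrate added after a 15 min room-temperature compound preincubation with 10 nM enzyme. Signal taken at 0 min and again at 10 min.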
Pol kappa inh-1: inhibitors of human DNA polymerase kappa; Q9UBT6; purified Pol kappa, fluorescent DNA synthesis assay, 10 min; Potency, µM (series often up to 107 µM), actives largely listed as inhibitors; 400,000 compounds, 0.53% hits
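First, compounds were pin-transferred onto 10 nM Pol kappa. After 15 min at room temperature, substrate was added to 50 nM final. Fluorescence was then measured kinetically at 0 and 10 min.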
POLB inh: blocks human DNA polymerase beta activity. P06746. Pol beta primer extension/strand displacement, fluorescence kinetic. Potency, µM (titrated, usually from 114 µM), hits mostly inhibitors. 340,000 compounds, 1.3% hits. AID 485314
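Curves were derived by four-parameter Hill fits of normalized qHTS data. The kinetic fluorescent primer-extension read was taken at 0 and 10 min after 50 nM substrate, following a 15 min room-temperature preincubation of 10 nM enzyme with compounds.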
FEN1 inhibitor: inhibitors of human flap endonuclease 1; AID 588795; 390,000 compounds, 0.35% hits; P39748; Recombinant FEN1 flap cleavage, fluorescence, 15 min; Potency, µM (titrated, usually from 114 µM), hits mostly inhibitors; further: nearly all actives have a fitted effect of over 65% in size
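Quantitative HTS format: each compound was titrated, incubated with 10 nM nuclease for 15 min at room temperature, then challenged with flap substrate at 50 nM final. Signal change over 15 min gave concentration–effect curves.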
POLI inh: DNA polymerase iota (human) inhibition. Q9UNA4. Pol iota fluorescent replication assay, 10 min. Potency, µM (titrated, usually from 115 µM), actives largely listed as inhibitors. 390,000 compounds, 1% hits
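Pol iota at 10 nM preincubated 15 min with compounds at room temperature; reaction started with fluorescent substrate, 50 nM final. Fluorescence read kinetically at 0 and 10 min; buffer-only wells as negative control.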
GALK inh confirm: galactokinase (human) inhibition, confirmation. shares compounds with Pol eta inh-1. 150 compounds, 70% hits. purified GALK, Kinase-Glo ATP depletion luminescence. Potency, µM (titrated, usually from 115 µM), hits mostly inhibitors
Redox cycling: redox cycling activity in phenol red-HRP assay; Phenol red-HRP H2O2 redox cycling, absorbance 600 nm; AID 2035; 150 compounds, 40% hits; shares compounds with Pol eta inh-1; Potency, µM (top dose mostly 115 µM), actives largely listed as inhibitors
HEK293 viability: HEK-293 cytotoxicity, GALK inhibitor secondary | shares compounds with Pol eta inh-1 | Potency, µM (series often up to 46.1 µM), most hits filed as inhibitors | HEK-293 viability, ATP luminescence (CellTiter-Glo), 24/48 h | 170 compounds, 10% hits | AID 2547
Pol kappa inh-2: Pol kappa (human) inhibition, cherry-pick confirmation; 920 compounds, 76% hits; purified Pol-kappa, fluorescent strand-displacement substrate; shares compounds with Pol eta inh-1; Potency, µM, actives largely listed as inhibitors; AID 720501
Pol eta inh-2: Pol eta (human) inhibition, cherry-pick confirmation; shares compounds with Pol eta inh-1; Pol eta primer extension, TAMRA/BHQ fluorescence, 10 min; Potency, µM, usual class: inhibitors; 2,600 compounds, 64% hits
Numbers stand for hits; n = inactive; u = inconclusive; x = no result shown; [ ] = remark or other dose. Shown are actives, neighbours in structure and some others; about 2.4% of the full set was active somewhere. The call rests on the fitted dose curve; in most records, active means well fitted curve in the direction sought with a large enough effect; inconclusive means small, poorly fitted or top-dose-only effect, or another doubt; inactive means no such curve, though single readings can be large; an effect the other way counts as inactive or inconclusive.

SMILES	PGK inhibitor	Pol eta inh-1	Pol kappa inh-1	POLB inh	FEN1 inhibitor	POLI inh	Pol eta inh-2	others
C#Cc1ccc([C@@H]2C=C(C(=O)O)O[C@H](OCC)[C@H]2CCCO)cc1	u	7.9µM	50µM	x	n	u	30	Pol kappa inh-2=4.7
Cc1ccc(C)c(S(=O)(=O)NCC(c2ccco2)S(=O)(=O)c2ccc(F)cc2)c1 (stereo unspecified)	n	n	n	n	n	n	x
Oc1c(Br)cc(/C=N/Nc2ccc(Cl)nn2)cc1Br	n	22.4µM	u	50.1µM	u	u	84.9
O=c1c(C=Nc2cccc(C(F)(F)F)c2)c[nH]n1-c1cccc(Cl)n1	n	89.1µM	n	u	n	n	u
C#CCOCCOCCOCCNc1nc(N2CCN(C(=O)CCCCCCCCCCNC(=O)[C@H](CCC(=O)O)n3cc(CCCCCN)nn3)CC2)nc(N2CCN(C(=O)CCCCCCCCCCNC(=O)[C@@H]([C@H](C)O)n3cc(C)nn3)CC2)n1	n	n	n	x	n	u	x
CSCC[C@H](NS(=O)(=O)c1ccc(C(C)=O)cc1)c1nnc2ccccn12	n	14.1µM	n	79.4µM	n	n	67.5
O=C(O)c1c(-c2ccccc2)oc2ccc(O)cc12	n	u	n	n	n	n	x
CCC(=O)N1c2nc(C(C)C)nn2C2(CCCCC2)[C@@H]2CCCC[C@@H]21	n	n	n	n	n	n	x
COc1cc(/C=C/c2[nH]c(=O)[nH]c(=O)c2[N+](=O)[O-])cc([N+](=O)[O-])c1O	x	22µM	n	u	u	u	60	Pol kappa inh-2=u
CC[C@H](C)[C@H](NC(=O)[C@H](Cc1ccc(O)cc1)NC(=O)[C@H](CCCNC(=N)N)NC(=O)[C@H](CCCNC(=N)N)NC(=O)[C@H](CC(C)C)NC(=O)[C@H](CCC(N)=O)NC(=O)[C@@H](NC(=O)[C@H](CCC(=O)O)NC(=O)[C@H](Cc1ccc(O)cc1)NC(=O)[C@H](CCC(N)=O)NC(=O)[C@H](C)NC(=O)[C@H](CCCNC(=N)N)NC(=O)[C@H](CCC(N)=O)NC(=O)[C@H](CCC(=O)O)NC(=O)[C@H](Cc1cnc[nH]1)NC(=O)[C@@H](NC(=O)[C@H](C)NC(=O)[C@H](Cc1ccc(O)cc1)NC(=O)[C@H](CC(=O)O)NC(=O)CNC(=O)[C@@H]1CCCN1C(=O)[C@H](Cc1ccc(O)cc1)NC(=O)[C@H](CCSC)NC(=O)[C@@H]1CCCN1C(=O)[C@H](CCC(=O)O)NC(=O)[C@H](CC(C)C)NC(=O)[C@@H]1CCCN1C(=O)[C@H](C)N)[C@@H](C)O)[C@@H](C)O)C(=O)N[C@@H](CC(N)=O)C(=O)N[C@H](C(=O)N[C@@H](CC(C)C)C(=O)N[C@H](C(=O)N[C@@H](CCCNC(=N)N)C(=O)N1CCC[C@H]1C(=O)N[C@@H](CCCNC(=N)N)C(=O)N[C@@H](Cc1ccc(O)cc1)C(N)=O)[C@@H](C)O)[C@@H](C)O	x	x	n	x	x	x	x
O=S(=O)(Nc1ccc(O)c(Sc2nc3ccccc3s2)c1)c1cc(Cl)ccc1Cl	n	79µM	u	u	u	u	u
Cc1cc(/C=C2\SC(=S)NC2=O)c(C)n1-c1cccc(O)c1	n	35.5µM	n	44.7µM	n	u	u
O=c1[nH]c(=O)n(C2CC(O)C(CO)O2)cc1F (stereo unspecified)	x	x	n	x	x	x	x
COC(=O)CCC(=O)OC1(C)C(=O)C2=CN(c3ccc(OC)cc3)C(c3ccc(OC)cc3)=CC2=C(Br)C1=O (stereo unspecified)	n	n	n	x	n	u	x
COCc1c(CCl)cnc(C)c1O	n	n	n	n	n	n	x
NS(=O)(=O)c1ccc(NC(=S)NC(=O)/C=C/c2ccco2)cc1	n	31.6µM	u	u	n	u	u	Pol kappa inh-2=37.7
CCOC(=O)C1CCN(c2c(NCCCN(CC)c3ccccc3)c(=O)c2=O)CC1	n	n	n	n	n	n	x
O=C(O)CNc1ccccc1C(=O)O	n	20µM	n	n	n	u	60
CCOc1ccc(NC(=O)Cn2nnc(C(=O)NCCc3ccccc3)c2N)cc1	n	u	u	u	n	u	x	Pol kappa inh-2=u
Cc1ccc(S(=O)(=O)N2CCN(c3nc(-n4c(=O)[nH]c5ccccc54)nc4ccccc34)CC2)cc1	x	x	n	x	n	n	x
CCCCOc1ccccc1C1CC(=O)Nc2ccc3ccccc3c21 (stereo unspecified)	n	n	n	n	n	n	x
